Over roughly 110,000 compounds, “z-score” has its median near -0.1; the highest 2% begin near 2. Only a selection was taken, and the highest values are over-represented in it overall. Activity calls are given as the source filed them.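 How the source made its calls: active means z-score in the third read window above 3 or below -3; inactive means the rest.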
These compounds were tested against Metabotropic glutamate receptor 8 (Rattus norvegicus) (UniProt P70579) (assay: mGluR8 Gi/Go-coupled signaling modulation – cell-based, rat, thallium flux, HTS, primary screen (AID 488969)). Conditions: HEK293 rat mGluR8, GIRK (G protein-gated inwardly rectifying potassium channel) thallium flux, FluoZin2; at 10 µM; stronger effect = higher value; submaximal glutamate (EC20) added with thallium.
Sequence of Metabotropic glutamate receptor 8 (Rattus norvegicus) (P70579 whole entry, looked up): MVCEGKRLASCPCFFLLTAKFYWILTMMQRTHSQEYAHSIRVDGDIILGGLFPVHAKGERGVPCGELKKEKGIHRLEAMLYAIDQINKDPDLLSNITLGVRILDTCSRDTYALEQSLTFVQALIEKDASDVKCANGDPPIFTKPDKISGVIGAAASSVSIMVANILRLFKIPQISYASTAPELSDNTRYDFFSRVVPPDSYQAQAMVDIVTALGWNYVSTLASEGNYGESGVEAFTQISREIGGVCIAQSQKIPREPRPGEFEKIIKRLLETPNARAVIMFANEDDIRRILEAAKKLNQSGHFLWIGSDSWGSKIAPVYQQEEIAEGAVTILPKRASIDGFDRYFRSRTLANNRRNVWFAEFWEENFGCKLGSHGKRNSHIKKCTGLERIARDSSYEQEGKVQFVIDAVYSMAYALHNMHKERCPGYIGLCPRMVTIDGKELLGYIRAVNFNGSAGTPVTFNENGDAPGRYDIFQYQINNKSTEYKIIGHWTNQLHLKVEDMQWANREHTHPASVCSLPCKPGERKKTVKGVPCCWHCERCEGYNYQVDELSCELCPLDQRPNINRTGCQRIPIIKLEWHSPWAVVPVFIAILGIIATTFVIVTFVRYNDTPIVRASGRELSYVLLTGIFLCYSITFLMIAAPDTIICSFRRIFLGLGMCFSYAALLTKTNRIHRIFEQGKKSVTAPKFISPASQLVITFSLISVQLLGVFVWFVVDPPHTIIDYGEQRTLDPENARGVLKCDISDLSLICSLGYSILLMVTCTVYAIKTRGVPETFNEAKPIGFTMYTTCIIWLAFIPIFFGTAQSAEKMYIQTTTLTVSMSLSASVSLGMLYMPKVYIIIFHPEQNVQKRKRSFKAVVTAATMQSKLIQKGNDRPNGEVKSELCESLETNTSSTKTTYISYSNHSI

SMILES | z-score
COc1cc2[nH]c(=O)n(CCCCCC(=O)N3CCN(c4ccccc4)CC3)c(=O)c2cc1OC | -0.317
CCn1c(CSc2nc3ccccc3s2)n[nH]c1=S | 0.155
Cc1ccc(S(=O)(=O)NC(=NCC(=O)O)c2ccc(F)cc2)cc1 | 0.317
COc1cc2c(cc1NC(=O)C(C)NCc1ccccc1)oc1ccccc12 (centres undefined) | 0.0909
COc1ccc(/C=C2\SC(=O)NC2=S)cc1OC | 2.05
CSc1nc(Sc2cccc(Cl)c2)c2ccccc2n1 | 0.093
CCCCCCCCc1nc(=S)[nH][nH]1 | 15.3 (active)
CC(=O)C1=C(c2ccccc2)OC(N)=C(C#N)C1c1ccc(O)cc1 (centres undefined) | -0.487
CCOC(=O)CN(C(=O)CSc1nnc(CNc2ccc(F)cc2)n1CC)c1ccc(F)cc1 | -0.599
CCC(=O)NCc1cc(-c2nn(C)c(=O)c3ccccc23)ccc1C | -0.415
Cc1ccc(-n2c(O)c(C=NCc3ccccn3)c3ccccc3c2=O)cc1 | -0.774
CN(C)CC(O)COc1cccc(OCC(O)CN(C)C)c1 (centres undefined) | -0.132
CCOC(=O)C1=C(C)NC(=O)NC1c1cccc(O)c1 (centres undefined) | -0.126
CCCCSc1nc(O)c(Cc2ccccc2)c(=O)[nH]1 | 0.379
COc1ccc(NC(=S)NC(NC(=O)/C=C/c2ccccc2)C(Cl)(Cl)Cl)cc1 (centres undefined) | 1.83
O=C(c1cnn2c(C(F)(F)F)cc(-c3ccccc3)nc12)N1CCCc2ccccc21 | -0.322
Cc1ccc2c(c1)/C(=N/OS(=O)(=O)c1ccccc1)CCS2 | -0.0781
Cc1c(NC(=O)C(=O)/C=C(\O)c2ccc(Cl)cc2)c(=O)n(-c2ccccc2)n1C | 2.16
Cn1c(=O)c2c(O)cc(=O)[nH]c2n(-c2ccccc2)c1=O | -0.00781
Cc1ccccc1NC(=O)/C(C#N)=C\c1cccnc1 | -0.183

SMILES | z-score
Cn1c(SCc2cc(=O)[nH]c3ccccc23)nnc1-c1ccco1 | -0.244
CCCn1nnc(NC(=O)COc2ccc(C3CCCCC3)cc2)n1 | 2.04
COc1cccc(-n2c(=O)[nH]cc(C(=O)Nc3ccc(NC(C)=O)cc3)c2=O)c1 | -0.503
Cc1cc(NC(=O)c2ccoc2C)no1 | -0.105
c1ccc2c(c1)CC1(CCCC1)n1nnnc1-2 | -0.648
CN(CC(=O)Nc1ccncc1)S(=O)(=O)c1ccc(Br)cc1 | -0.284
Cc1oc(-c2ccccc2)nc1CS(=O)CC(=O)O (centres undefined) | 2.52
O=C1OC(Cc2ccncc2)C(O)=C1C1=NCCCN1 (centres undefined) | -0.135
CCCCn1c(NC(=S)Nc2ccccc2)nc2ccccc21 | 2.55
O=C(NCc1ccccc1)c1sc(=S)n2c1[nH]c(=O)c1ccccc12 | -0.316
O=C(NCc1cccs1)C1CCN(S(=O)(=O)c2cccs2)CC1 | -0.232
Cc1cc(C(=O)NC(C)c2ccncc2)cs1 (centres undefined) | 2.05
FC(F)(F)COc1nc(OCC(F)(F)F)nc(N2CCN(c3ccccc3)CC2)n1 | -0.193
CCC(=O)Nc1ccc(Cl)c(NC(=O)C(C)C)c1 | 0.418
Cc1cc(Nc2ccccc2)n(C(=O)c2ccc(Cl)cc2)n1 | 0.82
COn1c2c(c3c4no[n+]([O-])c4ccc31)CCCC2 | -0.414
Cc1ccc(C)c(-n2ccnc2SCC(=O)O)c1 | -0.0351
O=C(Nc1cccc2ccccc12)N1CCN(c2ccccc2)CC1 | -0.177
COCc1c(C(=O)N2CCN(c3ccc(C(F)(F)F)cn3)CC2)oc2ccccc12 | -0.0186
CC(C)(C)c1ccc(-c2n[nH]c(=S)n2C2CCCC2)cc1 | 4.4 (active)

SMILES | z-score
Cc1ccc(S(=O)(=O)NCCC(=O)NC2CCCC2)cc1 | 0.757
OC1(c2cccc(F)c2)CCN(Cc2ccncc2)CC1 | -0.584
O=C(CN1C(=O)CCS(=O)(=O)c2ccccc21)NCc1ccccc1 | 0.305
COC(=O)COc1ccc(S(=O)(=O)Nc2ccc3c(c2)OCO3)cc1 | -0.955
Cc1ccc(C(=O)CSc2nnc(COc3ccc(C#N)cc3)n2-c2ccccc2)cc1 | 0.655
O=C(COc1ccccc1)OCc1csc(Nc2ccccc2)n1 | -0.693
CCCC(=O)NC(=S)Nc1ccccc1N1CCOCC1 | -0.0717
CCc1nnc(NS(=O)(=O)c2ccc(NC(=S)NC(=O)c3ccccc3)cc2)s1 | 5.21 (active)
CN1CCN(CC(=O)Nc2ccc(Oc3ccccc3)cc2)CC1 | 1.4
CC(Oc1ccc(Cl)cc1Cl)C(=O)NC(=S)N1CCc2ccccc21 (centres undefined) | 12.9 (active)
COc1ccc(NS(=O)(=O)c2ccc(NC(=O)c3ccc(N(C)S(C)(=O)=O)cc3)cc2)c(OC)c1 | -0.141
Cc1nn(-c2ccccc2)c(Cl)c1/C=N/NC(=O)C1COc2ccccc2O1 (centres undefined) | -0.169
Cc1cccc(-n2c(O)c(C=NCc3ccccn3)c3ccccc3c2=O)c1 | -0.159
O=C(CSc1ccc(Cl)cc1)N1CCN(c2ccc(Cl)cc2[N+](=O)[O-])CC1 | -0.109
CCc1nc2cc(Cl)c(Cl)cc2[nH]1 | 2
COc1ccc(CNC(=O)C2CCN(S(=O)(=O)c3c(C)n[nH]c3C)CC2)cc1 | -0.115
O=C(NC(=S)Nc1ccc2c(c1)OCCO2)c1ccccc1 | 2.12
CCCc1ccc(OCC(O)CN2CCN(c3ccccc3)CC2)cc1 (centres undefined) | -0.0136
COc1ccc(CNC(=O)CSc2ccc(Br)cc2)cc1OC | 0.192
